# Source: ChEMBL document CHEMBL5308504, “Tm Shift (DSF) assay results for EUbOPEN Chemogenomics Library” (2023)
# Molecular target: T1, Transcription intermediary factor 1-alpha (Homo sapiens) (UniProt O15164)
# T1 sequence (whole entry): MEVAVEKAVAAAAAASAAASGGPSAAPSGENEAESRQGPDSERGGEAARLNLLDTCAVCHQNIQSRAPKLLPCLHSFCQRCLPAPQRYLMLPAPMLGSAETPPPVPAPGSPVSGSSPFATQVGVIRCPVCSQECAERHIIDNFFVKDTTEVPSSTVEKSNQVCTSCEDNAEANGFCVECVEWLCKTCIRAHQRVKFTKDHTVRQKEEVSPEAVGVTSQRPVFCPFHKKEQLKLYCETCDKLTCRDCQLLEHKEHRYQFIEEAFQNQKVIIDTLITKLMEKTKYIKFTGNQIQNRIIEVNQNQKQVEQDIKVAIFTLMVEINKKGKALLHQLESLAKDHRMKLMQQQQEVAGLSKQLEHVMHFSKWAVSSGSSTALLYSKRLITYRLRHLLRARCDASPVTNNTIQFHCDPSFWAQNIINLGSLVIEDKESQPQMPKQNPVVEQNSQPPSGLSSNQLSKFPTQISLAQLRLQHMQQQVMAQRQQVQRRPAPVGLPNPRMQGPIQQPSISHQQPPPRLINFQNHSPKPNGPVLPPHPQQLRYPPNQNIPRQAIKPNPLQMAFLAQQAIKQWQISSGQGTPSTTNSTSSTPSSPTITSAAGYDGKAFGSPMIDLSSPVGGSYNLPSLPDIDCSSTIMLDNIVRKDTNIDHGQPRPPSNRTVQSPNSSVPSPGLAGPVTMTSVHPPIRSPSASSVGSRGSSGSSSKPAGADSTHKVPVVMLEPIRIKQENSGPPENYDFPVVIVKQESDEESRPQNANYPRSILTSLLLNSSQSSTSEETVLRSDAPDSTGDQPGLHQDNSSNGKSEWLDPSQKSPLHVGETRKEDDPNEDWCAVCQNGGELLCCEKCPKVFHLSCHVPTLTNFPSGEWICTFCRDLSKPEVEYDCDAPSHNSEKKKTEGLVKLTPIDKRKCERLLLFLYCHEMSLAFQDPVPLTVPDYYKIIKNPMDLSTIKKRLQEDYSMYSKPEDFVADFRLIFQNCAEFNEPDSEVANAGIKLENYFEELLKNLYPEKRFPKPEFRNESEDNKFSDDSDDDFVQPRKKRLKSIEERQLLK
# Conditions: Compound concentration 20.0 uM, Protein concentration 2.0 uM, Result type QC Liability
row,Structure (SMILES),ΔTm [°C]
1,CCCS(=O)(=O)N[C@H]1C[C@@H](N(C)c2ncnc3[nH]ccc23)C1,-3.66
2,CN(C)C/C=C/C(=O)Nc1ccc(C(=O)Nc2cccc(Nc3ncc(Cl)c(-c4c[nH]c5ccccc45)n3)c2)cc1,-1.56
3,COC[C@@H](C)N[C@H]1CC[C@H](Nc2cc(-c3cccc(NCC4(C#N)CCOCC4)n3)c(Cl)cn2)CC1,-3.05
4,C[C@@H]1OCC2(CCN(c3cnc(Sc4ccnc(N)c4Cl)c(N)n3)CC2)[C@@H]1N,-0.86
5,NC(=O)c1ccc(-c2nc(-c3ccc4c(c3)OCCO4)c(-c3ccccn3)[nH]2)cc1,-0.21
6,O=C(O)c1ccc(CN2C[C@@H]3C[C@H]2CN3Cc2ccc(Oc3ccc(-c4ncco4)cc3)cc2)cc1,-1.06
7,CCOC(=O)CS(=O)(=O)c1ccc([C@@H](CO)NC(=O)c2cc3c(Cl)c(Cl)c(C)cc3n2C)cc1,-0.06
8,Cn1ccc(Cn2cnc(-c3ccc(F)cc3)c2-c2ccnc3[nH]ccc23)n1,-3.2
9,CN1CCN(c2ccc(-n3cc(-c4ccncc4OCC4CCNCC4)cn3)cc2)CC1,-2.76
10,CCCCc1oc2ccccc2c1C(=O)c1cc(I)c(OCCN(CC)CC)c(I)c1,-4.38
11,CN(C)CCCNc1ccnc(Nc2cccc(Cl)c2)n1,-4.21
12,CN(C1CCc2c(c3ccccc3n2CC(=O)O)C1)S(=O)(=O)c1ccc(F)cc1 (stereo not given),-0.54
13,O=c1cc(C2CCNCC2)n2nc3cccc(Cl)c3c2[nH]1,0.25
14,Cc1cc(Cn2c(N3CC4(CNC4)C3)nc3c(N4CCN(C)CC4)cc(Cl)cc32)cc(C)c1F,-0.77
15,CCCCc1c(-c2ccccc2)nc(N)nc1-c1ccc(OCc2ccccc2)c(F)c1F,-1.94
